40 molecules from PubChem BioAssay (EPA / NIEHS) can be followed below.

Calls of active or inactive are those of the source. The calls were made as follows: active = hit-call score of the fitted dose curve at least 0.9, where 1 is the maximum; inactive = score below 0.9.

A short description of this assay: APR_HepG2_StressKinase_1hr: Apredica 1-hour HepG2 Assay for Stress Kinase (AID 2282906). Particulars: HepG2 stress kinase (phospho-c-Jun) imaging, actives raise or lower the signal. On the procedure: APR_HepG2_1hr is a cell-based, multiplexed-readout assay that uses HepG2, a human liver cell line, with measurements taken at 1 hour after chemical dosing in a 384-well plate.APR_HepG2_StressKinase_1hr is one of 10 assay component(s) measured or calculated from the APR_HepG2_1hr assay. It is designed to make measurements of enzyme activity, a form of enzyme reporter, as detected with fluorescence intensity signals by HCS Fluorescent Imaging technology.Data from the assay component APR_HepG2_StressKinase_1hr was analyzed into 1 assay endpoint. This assay endpoint, APR_HepG2_StressKinase_1hr, was analyzed with bidirectional fitting relative to DMSO as the negative control and baseline of activity. Using a type of enzyme reporter, measures of protein for gain or loss-of-signal activity can be used to understand the signaling at the pathway-level as they relate to the gene . Furthermore, this assay endpoint can be referred to as a primary readout, because this assay has produced multiple assay endpoints where this one serves a signaling function. To generalize the intended target to other relatable targets, this assay endpoint is annotated to the cell cycle intended target family, where the subfamily is stress response.
Cells were treated with dimethyl sulfoxide (DMSO) as a solvent control at a final concentration of 0.5% v/v or with compounds in DMSO with a resulting final DMSO concentration of 0.5% v/v. Compound treatment was done at concentrations of 0.39, 0.78, 1.56, 3.12, 6.24, 12.5, 25, 50, 100, and 200 uM in duplicate on each plate. Cells were treated with compounds for 1, 24, or 72 hr. Carbonyl […] m-chloro-phenylhydrazone (CCCP) and taxol were used as positive controls for mitochondrial function and cytoskeletal stability, respectively; DMSO served as the negative control for this experiment. Cells were fixed by the direct addition of 50 uL formaldehyde in Hank's Balanced Salt Solution (HBSS) to a final concentration of 3.7%. After incubation in the fixation medium for 30 min at room temperature (293-298 K), cells were rinsed twice with HBSS and treated with cell permeabilization buffer (16 uL of 0.5% Triton X-100) for 10 min at room temperature (293-298 K) before labeling. For mitochondrial membrane potential and mitochondrial measurements, pre-fixed cells were incubated with 50 uL of MitoTracker Red CMXRos (Invitrogen) at a concentration of 250 nM for 30 min before fixation. In the remaining cases, post-fixed cells were labeled by incubation with a multiplexed mixture of primary antibodies in HBSS for 60 min at room temperature (293-298 K) to detect immunoreactivity of c-Jun (1:500), phospho-histone H3 (1:100), phospho-histone H2A.x (1:200), p53 (1:400), alpha-tubulin (1:200) and Hoechst 33342 (2 ug/mL). Cells were labeled for multiplexed imaging on two separate plates: a) Hoechst 33342, MitoTracker Red, phospho-histone H3, and alpha-tubulin, and b) Hoechst 33342, phospho-histone H2A.x, and c-Jun. A final rinse with HBSS (50 uL) was performed before analysis. The primary and secondary antibodies for the proteins were phospho-histone H3 (rabbit anti-phospho-histone H3 and FITC-donkey anti-rabbit IgG), phospho-histone H2A.x (mouse anti-phospho-histone H2A.x and FITC-donkey anti-mouse IgG), c-Jun (rabbit anti-phospho-c-Jun and Cy3-donkey anti-rabbit IgG), p53 (sheep anti-p53 and Cy5-donkey anti-sheep IgG), alpha-tubulin (mouse anti-alpha-tubulin and Cy5-donkey anti-mouse IgG). These antibodies are available as the CellCiphr HepG2 assay kit (Millipore).Digital images of each well were captured using a Cellomics ArrayScan VTI (Thermo Scientific Cellomics) (0.8 NA objective, 0.63x optical coupler, and XF-93 filter set) at 20x magnification. The images were acquired using the autofocus feature of the ArrayScan instrument, which entails the following steps. First, the camera focuses on channel 1 (Hoechst 33342), where nuclei are identified. Second, a Z offset of 1 um is used for capturing mitochondria (MitoTracker Red). […]
As for `COC(=O)N(OC)c1ccccc1COc1ccn(-c2ccc(Cl)cc2)n1`, the call was inactive.

In the case of `CCOC(=O)CC(SP(=S)(OC)OC)C(=O)OCC` (stereo not given), the result was inactive.

Turning to `CCOC(=O)C(Cl)Cc1cc(-n2nc(C)n(C(F)F)c2=O)c(F)cc1Cl` (stereo not given), the outcome was inactive. Consider `CCNc1nc(Cl)nc(NCC)n1`, for which the outcome was inactive. Still for that read-out and setting: the result for `CCON=C(CC)C1=C(O)CC(c2c(C)cc(C)cc2C)CC1=O` (stereo not given) reads “inactive”; that for `O=C(O)c1nc(Cl)ccc1Cl`, “inactive”; that for `CC(C)(C)c1ccc(CSc2cnn(C(C)(C)C)c(=O)c2Cl)cc1`, “inactive”.

For the molecule `OC(c1ccc(Cl)cc1)(c1cncnc1)c1ccccc1Cl` (stereo not given), the call was inactive. Same read-out and setting: the same measure for `N#Cc1nn(-c2c(Cl)cc(C(F)(F)F)cc2Cl)c(N)c1S(=O)C(F)(F)F` (stereo not given): “inactive”; for `COP(N)(=O)SC` (stereo not given): “inactive”. Take `CCOc1cc(Oc2ccc(C(F)(F)F)cc2Cl)ccc1[N+](=O)[O-]`: the result was inactive.

For `COc1nc(C)nc(NC(=O)NS(=O)(=O)c2ccccc2Cl)n1`, the call was inactive. For `CNC(=S)S`, the call was inactive. `Fc1ccc(Oc2ccnc3cc(Cl)cc(Cl)c23)cc1`: the molecule was called inactive. The same measure, in the same setting: the same measure for `CCCN(CCC)c1c([N+](=O)[O-])cc(S(N)(=O)=O)cc1[N+](=O)[O-]`: “inactive”; for `CC(C)Oc1cc(-n2nc(C(C)(C)C)oc2=O)c(Cl)cc1Cl`: “inactive”. On the same count and under the same terms, the result for `CO/C=C(/C(=O)OC)c1ccccc1Oc1cc(Oc2ccccc2C#N)ncn1` reads “inactive”; that for `C#CCOS(=O)OC1CCCCC1Oc1ccc(C(C)(C)C)cc1` (stereo not given), “inactive”; that for `Cc1c(F)c(F)c(COC(=O)C2C(/C=C(\Cl)C(F)(F)F)C2(C)C)c(F)c1F` (stereo not given), “inactive”. For the molecule `C=CCC1=C(C)[C@@H](OC(=O)[C@@H]2[C@@H](C=C(C)C)C2(C)C)CC1=O`, the molecule was called inactive. In the case of `O=C(O)COc1nc(Cl)c(Cl)cc1Cl`, the molecule was classed as inactive. Take `CC(C)C1(C)N=C(c2nc3ccccc3cc2C(=O)O)NC1=O` (stereo not given): the call was inactive. For the molecule `COP(=S)(OC)Oc1nc(Cl)c(Cl)cc1Cl`, the molecule was classed as inactive.

Consider `COc1ccc(C(c2ccc(OC)cc2)C(Cl)(Cl)Cl)cc1`, for which the molecule was called inactive. Still for that read-out and setting: the same measure for `CC1=C(C(=O)Nc2ccccc2)SCCO1`: “inactive”.

On to `COc1nc(C)nc(NC(=O)NS(=O)(=O)c2ccccc2CCC(F)(F)F)n1`, for which the call was inactive. As to `CCCCNC(=O)OCC#CI`, the result was inactive. As for `CC(Oc1ccc(Cl)cc1Cl)C(=O)O` (stereo not given), the molecule was called inactive.

On to `CS/C(C)=N/OC(=O)N(C)SN(C)C(=O)O/N=C(\C)SC`, for which the molecule was classed as inactive. As for `Cc1cc(Cl)ccc1OCC(=O)O`, the molecule was classed as inactive. `C=CCC1=C(C)C(OC(=O)C2C(C=C(C)C)C2(C)C)CC1=O` (stereo not given): the result was inactive. Regarding `CNC(=O)ON=CC(C)(C)SC`, the molecule was classed as inactive. For the molecule `CN(C)C(=S)SSC(=S)N(C)C`, the concentration at half-maximal activity (AC50) was 3.07 µM (active). Consider `CCCCOC(=O)c1ccccc1C(=O)OCCCC`, for which the molecule was classed as inactive. For the molecule `COc1cnc(OC)n2nc(NS(=O)(=O)c3c(OCC(F)F)cccc3C(F)(F)F)nc12`, the result was inactive.

Take `Cc1ccc(-c2c(Cl)nc(C#N)n2S(=O)(=O)N(C)C)cc1`: the molecule was classed as inactive.

On to `CCCC1COC(Cn2cncn2)(c2ccc(Cl)cc2Cl)O1` (stereo not given), for which the molecule was called inactive. On the same count and under the same terms, the result for `COC(=O)c1ccccc1C(=O)OC` reads “inactive”; that for `COC(=O)C=C(C)OP(=O)(OC)OC`, “inactive”; that for `Oc1ccccc1-c1ccccc1`, “inactive”.

What is called AC50 is the midpoint of the concentration-response curve, whichever way the signal moves.
